Parameters in all cases: scale not given: direction of the effect not stated beside the values
In test [1] the target is Protein translocase subunit SecA (Escherichia coli (strain K12)) (UniProt P10408). Kind of test: Assay to Identify E. coli SecA ATPase Inhibitors. As to conditions: 30 µM. Type of test: functional.
Test [2] addresses T1, Ubiquitin-activating enzyme e1, putative (Leishmania donovani (strain BPK282A1)) (UniProt E9BSI1).
T1 sequence (whole entry): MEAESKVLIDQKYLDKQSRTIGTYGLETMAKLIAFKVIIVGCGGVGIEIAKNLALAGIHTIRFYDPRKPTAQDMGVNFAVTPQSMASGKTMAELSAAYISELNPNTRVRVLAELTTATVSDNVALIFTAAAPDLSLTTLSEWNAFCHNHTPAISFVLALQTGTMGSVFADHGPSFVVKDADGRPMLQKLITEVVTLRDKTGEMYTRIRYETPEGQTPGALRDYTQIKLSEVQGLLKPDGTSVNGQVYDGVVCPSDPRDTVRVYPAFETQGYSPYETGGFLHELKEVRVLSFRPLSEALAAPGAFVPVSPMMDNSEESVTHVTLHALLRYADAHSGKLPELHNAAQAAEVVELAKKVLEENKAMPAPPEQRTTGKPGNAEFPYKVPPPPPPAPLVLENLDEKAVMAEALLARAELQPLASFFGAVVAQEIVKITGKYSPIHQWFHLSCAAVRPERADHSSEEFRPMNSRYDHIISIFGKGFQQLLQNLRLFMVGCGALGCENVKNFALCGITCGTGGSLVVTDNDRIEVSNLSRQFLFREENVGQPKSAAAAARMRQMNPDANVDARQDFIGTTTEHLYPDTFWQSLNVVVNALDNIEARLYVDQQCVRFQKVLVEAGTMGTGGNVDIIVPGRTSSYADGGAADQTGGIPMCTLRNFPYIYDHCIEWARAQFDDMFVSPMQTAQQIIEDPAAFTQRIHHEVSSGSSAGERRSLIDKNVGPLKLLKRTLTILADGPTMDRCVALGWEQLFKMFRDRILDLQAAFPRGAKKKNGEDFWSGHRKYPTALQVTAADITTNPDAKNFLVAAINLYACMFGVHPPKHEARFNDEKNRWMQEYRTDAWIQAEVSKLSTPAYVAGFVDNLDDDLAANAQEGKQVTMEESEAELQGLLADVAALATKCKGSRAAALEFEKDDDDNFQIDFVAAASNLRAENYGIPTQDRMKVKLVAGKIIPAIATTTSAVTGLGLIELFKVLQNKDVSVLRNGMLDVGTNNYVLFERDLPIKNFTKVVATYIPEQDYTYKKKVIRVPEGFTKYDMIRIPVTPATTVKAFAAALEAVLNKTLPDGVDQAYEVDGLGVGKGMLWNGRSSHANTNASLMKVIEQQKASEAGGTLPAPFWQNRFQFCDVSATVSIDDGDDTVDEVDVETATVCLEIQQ
Nature of the test: Leishmania donovani Ubiquitin Activating Enzyme (LdE1). Format: functional. As to conditions: 30 µM.

In test [3] the target is Sialic acid-binding Ig-like lectin 9 (Homo sapiens) (UniProt Q9Y336). Kind of test: Hs-Siglec9 ALPHAscreen SOP 20170721. As to conditions: 10 µM.
The next test has as its system Trypanosoma cruzi. Nature of the test: Trypanosoma cruzi phosphomannomutase and mannose-1-phosphate guanylyltransferase assay. Type of test: functional. As to conditions: 10 µM.
The target in test [4] is T2, Arginase-2, mitochondrial (Homo sapiens) (UniProt P78540).
T2 sequence (whole entry): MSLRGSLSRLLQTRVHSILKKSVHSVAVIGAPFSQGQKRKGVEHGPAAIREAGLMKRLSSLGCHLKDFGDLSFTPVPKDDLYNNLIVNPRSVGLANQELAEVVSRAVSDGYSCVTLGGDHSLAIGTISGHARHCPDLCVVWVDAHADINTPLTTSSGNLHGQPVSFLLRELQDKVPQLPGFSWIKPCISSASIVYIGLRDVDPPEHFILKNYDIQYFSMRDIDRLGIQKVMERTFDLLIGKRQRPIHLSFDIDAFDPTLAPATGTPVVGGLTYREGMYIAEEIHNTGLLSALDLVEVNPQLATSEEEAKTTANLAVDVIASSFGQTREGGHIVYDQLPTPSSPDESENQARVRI
Kind of test: in vitro enzyme assay to detect the production of urea directly proportional to the activity of Arginase II. Further: in the data most compounds retested in dose-response had high values. Format: functional. As to conditions: 33.3 µM.

Test [5] has as its target T3, Proteasome subunit beta (Trypanosoma cruzi) (UniProt O96673).
T3 sequence (whole entry): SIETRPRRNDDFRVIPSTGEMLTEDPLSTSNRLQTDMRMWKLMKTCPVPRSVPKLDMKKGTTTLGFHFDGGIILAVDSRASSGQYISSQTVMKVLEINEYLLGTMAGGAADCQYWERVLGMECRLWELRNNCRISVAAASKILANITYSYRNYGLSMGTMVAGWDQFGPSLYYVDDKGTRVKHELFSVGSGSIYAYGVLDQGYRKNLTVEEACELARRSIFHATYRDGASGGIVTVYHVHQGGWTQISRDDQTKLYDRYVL
Kind of test: Trypanosoma cruzi proteasome chymotrypsin-like activity (TcProtChymo) assay. Further: in the data most compounds retested in dose-response had high values. Type of test: functional. Particulars: 9.37 µM.

For the next test, the species on record is Homo sapiens. Nature of the test: To identify inhibition of the IFN signalling (Jak-Stat) pathway via expression of an eGFP reporter gene under the control of an IFN-stimulated response element (ISRE) containing MxA promoter. Format: functional. As to conditions: 30 µM. (In general: In a reporter assay the amount or activity of a reporter protein is the signal.)

For test [6], the target named is T4, Tyrosyl-tRNA synthetase, putative (Trypanosoma cruzi (strain CL Brener)) (UniProt Q4DSP6).
T4 sequence (whole entry): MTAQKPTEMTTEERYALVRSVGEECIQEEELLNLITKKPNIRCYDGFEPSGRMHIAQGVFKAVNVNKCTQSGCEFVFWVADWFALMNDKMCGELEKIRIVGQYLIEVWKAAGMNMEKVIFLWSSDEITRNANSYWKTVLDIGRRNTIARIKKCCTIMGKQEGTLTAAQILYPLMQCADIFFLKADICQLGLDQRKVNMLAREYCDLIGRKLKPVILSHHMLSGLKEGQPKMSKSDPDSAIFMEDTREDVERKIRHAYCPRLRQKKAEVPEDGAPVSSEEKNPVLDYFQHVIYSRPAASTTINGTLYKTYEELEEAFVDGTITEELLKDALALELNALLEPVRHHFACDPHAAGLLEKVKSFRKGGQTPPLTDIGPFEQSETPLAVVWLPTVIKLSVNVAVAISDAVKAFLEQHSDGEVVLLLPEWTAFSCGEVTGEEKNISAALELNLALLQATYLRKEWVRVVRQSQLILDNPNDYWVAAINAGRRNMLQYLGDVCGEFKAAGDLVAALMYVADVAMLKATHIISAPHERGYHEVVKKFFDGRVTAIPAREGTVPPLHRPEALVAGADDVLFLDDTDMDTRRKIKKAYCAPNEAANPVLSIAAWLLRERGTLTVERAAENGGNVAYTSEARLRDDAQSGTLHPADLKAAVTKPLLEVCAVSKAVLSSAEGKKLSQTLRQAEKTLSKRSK
Kind of test: Trypanosoma cruzi tyrosyl tRNA synthetase (TcYRS) _High Tyrosine SOP. Further: in the data most compounds retested in dose-response had high values. As to conditions: 30 µM. Type of test: functional.

Test [7] addresses T4, Tyrosyl-tRNA synthetase, putative (Trypanosoma cruzi (strain CL Brener)). Nature of the test: Trypanosoma cruzi tyrosyl tRNA synthetase (TcYRS) SOP. Particulars: 30 µM. Type of test: functional.
Test [8] deals with Chromo domain-containing protein 1 (Saccharomyces cerevisiae (strain ATCC 204508 / S288c) (Baker's yeast)) (UniProt P32657). Nature of the test: ScCHD-1 Enzyme Inhibition Assay. Further: in the data most compounds retested in dose-response had high values. Format: functional. As to conditions: 30 µM.

For some assays here: Potency and affinity values are given separately.

Protein translocase subunit SecA (Escherichia coli (strain K12)), sequence (P10408 whole entry): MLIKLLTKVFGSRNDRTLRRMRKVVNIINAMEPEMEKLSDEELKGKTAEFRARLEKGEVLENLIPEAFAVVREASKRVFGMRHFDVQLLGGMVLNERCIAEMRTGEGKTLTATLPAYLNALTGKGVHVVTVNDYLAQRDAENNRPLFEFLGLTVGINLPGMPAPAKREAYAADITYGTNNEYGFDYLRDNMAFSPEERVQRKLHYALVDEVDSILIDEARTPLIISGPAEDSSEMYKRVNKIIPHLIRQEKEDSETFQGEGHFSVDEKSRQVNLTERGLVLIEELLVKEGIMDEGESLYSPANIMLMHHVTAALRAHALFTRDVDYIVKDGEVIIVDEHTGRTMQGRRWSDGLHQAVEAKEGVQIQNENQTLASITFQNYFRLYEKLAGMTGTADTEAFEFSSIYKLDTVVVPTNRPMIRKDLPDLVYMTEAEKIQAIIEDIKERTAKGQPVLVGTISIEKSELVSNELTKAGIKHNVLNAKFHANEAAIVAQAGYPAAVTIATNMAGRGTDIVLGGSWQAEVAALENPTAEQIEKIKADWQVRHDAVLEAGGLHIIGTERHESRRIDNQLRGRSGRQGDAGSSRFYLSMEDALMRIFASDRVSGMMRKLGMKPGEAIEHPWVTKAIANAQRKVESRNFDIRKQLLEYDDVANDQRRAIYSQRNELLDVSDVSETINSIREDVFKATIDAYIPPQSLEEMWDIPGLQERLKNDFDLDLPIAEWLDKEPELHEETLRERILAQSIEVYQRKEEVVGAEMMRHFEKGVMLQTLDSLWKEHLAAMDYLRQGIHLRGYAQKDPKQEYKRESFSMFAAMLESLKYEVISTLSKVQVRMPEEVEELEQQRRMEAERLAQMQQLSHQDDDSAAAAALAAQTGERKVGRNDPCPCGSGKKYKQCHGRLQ
Chromo domain-containing protein 1 (Saccharomyces cerevisiae (strain ATCC 204508 / S288c) (Baker's yeast)), sequence (P32657 whole entry, the tested form may be a part): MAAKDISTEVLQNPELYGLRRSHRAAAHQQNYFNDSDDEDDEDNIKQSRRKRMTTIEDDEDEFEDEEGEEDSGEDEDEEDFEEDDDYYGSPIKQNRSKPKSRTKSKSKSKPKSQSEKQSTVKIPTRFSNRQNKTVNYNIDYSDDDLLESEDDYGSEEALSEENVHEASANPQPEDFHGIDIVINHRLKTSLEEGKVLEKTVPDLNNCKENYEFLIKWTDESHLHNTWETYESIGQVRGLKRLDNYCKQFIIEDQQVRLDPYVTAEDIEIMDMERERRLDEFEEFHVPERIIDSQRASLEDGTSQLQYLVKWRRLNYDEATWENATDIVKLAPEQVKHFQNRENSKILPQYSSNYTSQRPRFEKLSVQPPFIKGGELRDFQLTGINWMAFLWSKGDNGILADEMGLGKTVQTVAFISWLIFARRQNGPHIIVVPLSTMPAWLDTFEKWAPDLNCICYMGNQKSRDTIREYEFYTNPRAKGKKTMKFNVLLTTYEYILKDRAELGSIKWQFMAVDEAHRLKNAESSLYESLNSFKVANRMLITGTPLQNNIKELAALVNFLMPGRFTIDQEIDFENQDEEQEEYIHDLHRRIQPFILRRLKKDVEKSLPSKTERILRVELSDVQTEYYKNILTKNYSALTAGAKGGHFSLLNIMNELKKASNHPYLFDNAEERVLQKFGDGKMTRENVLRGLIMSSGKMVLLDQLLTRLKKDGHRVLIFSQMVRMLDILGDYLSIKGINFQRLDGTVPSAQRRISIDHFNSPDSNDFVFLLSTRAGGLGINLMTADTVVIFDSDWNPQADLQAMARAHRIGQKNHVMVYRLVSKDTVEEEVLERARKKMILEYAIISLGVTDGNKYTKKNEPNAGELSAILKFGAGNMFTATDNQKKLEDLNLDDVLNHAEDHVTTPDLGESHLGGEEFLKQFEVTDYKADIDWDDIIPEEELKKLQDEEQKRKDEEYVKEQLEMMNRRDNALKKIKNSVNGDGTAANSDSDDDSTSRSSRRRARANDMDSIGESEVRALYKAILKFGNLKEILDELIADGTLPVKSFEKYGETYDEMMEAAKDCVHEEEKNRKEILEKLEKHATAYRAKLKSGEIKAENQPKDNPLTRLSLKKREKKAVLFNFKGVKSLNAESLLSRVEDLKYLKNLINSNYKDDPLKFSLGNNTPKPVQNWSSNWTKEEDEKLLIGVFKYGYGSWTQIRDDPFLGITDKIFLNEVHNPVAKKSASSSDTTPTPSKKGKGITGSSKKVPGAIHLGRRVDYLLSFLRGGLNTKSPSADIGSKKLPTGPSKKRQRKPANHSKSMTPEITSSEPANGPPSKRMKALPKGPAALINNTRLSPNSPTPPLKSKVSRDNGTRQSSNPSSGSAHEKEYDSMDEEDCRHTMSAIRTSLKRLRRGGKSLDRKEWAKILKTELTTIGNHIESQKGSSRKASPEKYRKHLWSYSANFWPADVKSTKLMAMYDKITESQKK
Sialic acid-binding Ig-like lectin 9 (Homo sapiens), sequence (Q9Y336 whole entry): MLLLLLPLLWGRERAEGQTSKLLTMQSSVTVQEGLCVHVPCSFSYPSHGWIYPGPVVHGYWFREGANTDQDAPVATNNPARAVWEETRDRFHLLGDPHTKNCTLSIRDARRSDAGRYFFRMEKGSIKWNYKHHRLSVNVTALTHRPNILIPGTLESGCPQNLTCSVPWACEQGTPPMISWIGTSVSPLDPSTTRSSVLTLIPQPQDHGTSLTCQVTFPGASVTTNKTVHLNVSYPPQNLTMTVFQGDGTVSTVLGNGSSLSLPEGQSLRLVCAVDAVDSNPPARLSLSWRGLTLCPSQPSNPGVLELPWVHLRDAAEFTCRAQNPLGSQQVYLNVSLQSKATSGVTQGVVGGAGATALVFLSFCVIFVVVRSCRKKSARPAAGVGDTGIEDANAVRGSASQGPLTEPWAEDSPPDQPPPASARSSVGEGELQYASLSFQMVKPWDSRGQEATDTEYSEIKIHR

Regarding `O=C(c1cnco1)N1CCCC(Cc2nccs2)C1` (stereo not given), the Percent Effect in test [1] was -3.28%; in test [2], 14.7%; in test [3] it was 5.58%; with Trypanosoma cruzi, 0.395%; in test [4], 4.87%; in [5], 19.1%. For the same molecule, the Percent Effect is -17.7% in the test listed under Homo sapiens, 7.41% in [6], 15% in test [7] and -20.4% in [8].

For the molecule `COC(=O)NCc1cc2n(n1)CCCN(C(C)=O)C2`, the Percent Effect in test [1] is -9.99%; in test [2] it was 5.41%; in test [3] it was -0.0271%; in the test with Trypanosoma cruzi, -3.98%; in [4] it was -2.45%; in [5], 7.19%. Further, the Percent Effect in the test listed under Homo sapiens is -0.185%; in [6], 4.79%; in [7], 12.2%; in test [8], -3.29%.

Consider `CC(C)C(NC(=O)N1CCN(c2ccc(Cl)cc2)CC1)C(=O)NC1CC1` (stereo not given), for which the Percent Effect in test [1] is -5.57%; in test [2], 5.41%; in test [3], 7.5%; in the test with Trypanosoma cruzi, 2.23%; in [4], -3.15%; in [5], 16.4%. In addition, the Percent Effect was 21.7% in the test filed under Homo sapiens, 4.79% in test [6], 19.5% in test [7] and -1.96% in test [8].

`CCc1nc(C)ncc1C(=O)N1CCCC(n2nc(C)nc2C)C1` (stereo not given): the Percent Effect in test [1] was -0.229%; in test [2] it was -53.9%; in test [3], -2.48%; in the test with Trypanosoma cruzi it was 8.92%; in test [4], -3.69%; in test [5], 0.0853%. For the same molecule, the Percent Effect in the test filed under Homo sapiens is -15.3%; in test [6], -3.35%; in test [7], 6.02%; in [8], -2.45%.

Consider `CC(C)c1noc(CCC(=O)NCC2CCS(=O)(=O)C2)n1` (stereo not given), for which the Percent Effect in [1] was -2.91%; in test [2] it was 21.3%; in [3], 0.895%; in the test with Trypanosoma cruzi it was 2.81%; in test [4], -0.444%; in test [5], 12.3%. Also, the Percent Effect in the test filed under Homo sapiens was 1.69%; in test [6], 1.58%; in test [7] it was 17.9%; in test [8], -12.2%.

In the case of `Cc1cccc(CN2C[C@@H]3COC[C@]3(CNC(=O)N3CCCC3)C2)n1`, the Percent Effect in test [1] was -4.34%; in [2], -1.3%; in test [3] it was 12.9%; with Trypanosoma cruzi, -3.02%; in [4], -4.86%; in [5], 4.68%. For the same molecule, the Percent Effect in the test listed under Homo sapiens is 1.04%; in [6] it was 3.68%; in [7], 5.13%; in test [8] it was 1.29%.

For `CCNc1cc2c(nn1)CCN(C(=O)c1cc3nc(C)ccc3o1)C2`, the Percent Effect is -8.41% in test [1]; 13.3% in test [2]; 11.1% in test [3]; 9.04% with Trypanosoma cruzi; -0.887% in [4]; 20.4% in [5]. Besides, the Percent Effect in the test listed under Homo sapiens was 6.54%; in [6], 5.79%; in test [7], 15.4%; in test [8], -6.95%.

`O=C(c1ncccn1)N1C[C@H]2CCC[C@@]2(COCc2cccnc2)C1`: the Percent Effect in [1] is -6.88%; in test [2], 3.9%; in [3] it was -0.0107%; in the test with Trypanosoma cruzi, -1.46%; in test [4] it was -4.45%; in test [5], 10.3%. The Percent Effect was 89.1% in the test listed under Homo sapiens, -2.63% in test [6], -7.69% in test [7] and -1.21% in test [8].

Turning to `Cc1nc(CN(C)C2CCN(Cc3ccc4ccccc4n3)C2)no1` (stereo not given), the Percent Effect is 0.184% in [1]; -5.2% in test [2]; -6.12% in test [3]; 7.28% in the test on Trypanosoma cruzi; -9.22% in test [4]; 20.4% in test [5]. The Percent Effect in the test filed under Homo sapiens is 10.1%; in test [6] it was 21.6%; in test [7], 30.6%; in [8] it was -10.1%.

`COCc1nc(C(=O)NS(=O)(=O)c2ccc(C)s2)cs1`: the Percent Effect in [1] is -1.18%; in test [2], -5.13%; in [3] it was -1.4%; with Trypanosoma cruzi it was -5.35%; in [4] it was 6.56%; in [5], -7.25%. Besides, the Percent Effect in the test filed under Homo sapiens is 18.7%; in [6], 1.44%; in [7], 1.21%; in test [8], -0.772%.

For the molecule `CCc1nc(CN2CCN(C(=O)C3CCCCC3)CC2)cs1`, the Percent Effect in [1] is -3.52%; in test [2] it was 17.9%; in test [3], -8.26%; in the test with Trypanosoma cruzi, 7.23%; in [4], 1.64%; in test [5], 8.28%. Also, the Percent Effect in the test listed under Homo sapiens was 12%; in test [6], 5.26%; in test [7] it was 20.5%; in test [8], -7.32%.

Values taken from ChEMBL document CHEMBL3988442, “University of Dundee, Small-Polar-MMV Screening Library” (2021).
